{
  "source": "the supplement of paper PMC13380429",
  "data": [
    {"test_system": "Vero E6 infected with SARS-CoV-2", "assay": "SARS-CoV-2 infection rate relative to infected DMSO; higher = more infection, active = 60 or less", "details": "24 h", "values": [
      {"smiles": "CC[C@H]1CN2CCc3cc(OC)c(OC)cc3[C@@H]2C[C@@H]1C[C@H]1NCCc2cc(OC)c(OC)cc21", "note": "[emetine] (0.833333 µM)", "SARS-CoV-2 infection rate": "108% (inactive)"},
      {"smiles": "CN(C)CC/C=C1\\c2ccccc2CSc2ccccc21", "note": "[dosulepin] (10 µM)", "SARS-CoV-2 infection rate": "99.5% (inactive)"},
      {"smiles": "CC(C)Oc1ccc(-c2nn([C@@H](C)c3oc4ccc(F)cc4c(=O)c3-c3cccc(F)c3)c3ncnc(N)c23)cc1F", "note": "(10 µM)", "SARS-CoV-2 infection rate": "106% (inactive)"},
      {"smiles": "Nc1ncnc2c1ncn2[C@@H]1O[C@H](COP(=O)(O)OP(=O)(O)OP(=O)(O)OP(=O)(O)OC[C@H]2O[C@@H](n3cnc4c(N)ncnc43)[C@H](O)[C@@H]2O)[C@@H](O)[C@H]1O", "note": "[diadenosine-tetraphosphate] (10 µM)", "SARS-CoV-2 infection rate": "108% (inactive)"},
      {"smiles": "O=S(=O)(O)NC1CCCCC1", "note": "[cyclamic-acid] (10 µM)", "SARS-CoV-2 infection rate": "87.5% (inactive)"},
      {"smiles": "COc1c(C)c(C(=O)c2ccc(N)c(C(=O)O)c2)n2ccccc12", "note": "(10 µM)", "SARS-CoV-2 infection rate": "105% (inactive)"},
      {"smiles": "Cc1ncc(CO)c(/C=N/NC(=O)c2ccncc2)c1O", "note": "[pyridoxal-isonicotinoyl-hydrazone] (10 µM)", "SARS-CoV-2 infection rate": "100% (inactive)"},
      {"smiles": "CC1=C(/C=C/C(C)=C/C=C/C(C)=C/CO)C(C)(C)CCC1", "note": "[retinol] (10 µM)", "SARS-CoV-2 infection rate": "110% (inactive)"},
      {"smiles": "CO[C@H]1CC[C@H](N2C(=O)CNc3ncc(-c4ccc(C(C)(C)O)nc4)nc32)CC1", "note": "(0.833333 µM)", "SARS-CoV-2 infection rate": "82.5% (inactive)"},
      {"smiles": "CC(=O)Oc1ccccc1C(=O)Oc1ccccc1C(=O)O", "note": "[acetylsalicylsalicylic-acid] (10 µM)", "SARS-CoV-2 infection rate": "103% (inactive)"},
      {"smiles": "Clc1ccc([C@]23CNC[C@H]2C3)cc1Cl", "note": "[amitifadine] (10 µM)", "SARS-CoV-2 infection rate": "110% (inactive)"},
      {"smiles": "N=C(N)c1ccc(N2CCN(C3CCN(CC(=O)O)CC3)CC2)cc1", "note": "(10 µM)", "SARS-CoV-2 infection rate": "106% (inactive)"},
      {"smiles": "CCCCn1c(=O)c2[nH]c(C34CC5CC(CC3C5)C4)nc2n(CCCO)c1=O", "note": "(10 µM)", "SARS-CoV-2 infection rate": "100% (inactive)"},
      {"smiles": "C=C(C)[C@@H]1CC[C@]2(C(=O)O)CC[C@]3(C)[C@H](CC[C@@H]4[C@@]5(C)CC[C@H](OC(=O)CC(C)(C)C(=O)O)C(C)(C)[C@@H]5CC[C@]43C)[C@@H]12", "note": "[bevirimat-dimeglumine] (10 µM)", "SARS-CoV-2 infection rate": "113% (inactive)"},
      {"smiles": "CCC[C@@H]1CC(=O)N([C@@H](CC)C(N)=O)C1", "note": "[Brivaracetam] (10 µM)", "SARS-CoV-2 infection rate": "111% (inactive)"},
      {"smiles": "CC(C)C[C@H](NC(=O)[C@@H]1CCCN1)C(=O)NCC(N)=O", "note": "[prolylleucylglycinamide] (10 µM)", "SARS-CoV-2 infection rate": "99% (inactive)"},
      {"smiles": "C[C@H]1[C@H](C)CC[C@]2(C(=O)O)CC[C@]3(C)C(=CC[C@@H]4[C@@]5(C)C[C@@H](O)[C@H](O)C(C)(C)[C@@H]5CC[C@]43C)[C@H]12", "note": "[corosolic-acid] (10 µM)", "SARS-CoV-2 infection rate": "116% (inactive)"},
      {"smiles": "COc1ccc(Oc2c(Cl)cnn(C3c4ccccc4-c4ccccc43)c2=O)cc1", "note": "(10 µM)", "SARS-CoV-2 infection rate": "102% (inactive)"},
      {"smiles": "CC(C)(C)/[N+]([O-])=C/c1ccc(S(=O)(=O)O)cc1S(=O)(=O)O", "note": "(10 µM)", "SARS-CoV-2 infection rate": "114% (inactive)"},
      {"smiles": "Cc1cc(C)n(-c2cccc([C@H](CC(=O)O)CN3CC[C@@H](CCc4ccc5c(n4)NCCC5)C3)c2)n1", "note": "[integrin-antagonist-1] (10 µM)", "SARS-CoV-2 infection rate": "111% (inactive)"},
      {"smiles": "CNCCn1c(=O)c2cc(OC)c(OC)cc2c2cnc3cc4c(cc3c21)OCO4", "note": "(10 µM)", "SARS-CoV-2 infection rate": "118% (inactive)"},
      {"smiles": "CC(C)N(CCNC(=O)CN1CCCC1=O)C(C)C", "note": "[pramiracetam] (10 µM)", "SARS-CoV-2 infection rate": "115% (inactive)"},
      {"smiles": "CCn1cc(C(=O)O)c(=O)c2cc(F)c(N3CCNCC3)cc21", "note": "[norfloxacin] (10 µM)", "SARS-CoV-2 infection rate": "86% (inactive)"},
      {"smiles": "C[C@@H]1COC(Nc2ccc3ncnc(Nc4ccc(OCc5nccs5)c(Cl)c4)c3c2)=N1", "note": "(10 µM)", "SARS-CoV-2 infection rate": "97% (inactive)"},
      {"smiles": "CCCC[C@H](NC(=O)[C@@H]1[C@@H]2[C@H](CN1C(=O)[C@@H](NC(=O)NC1(CS(=O)(=O)C(C)(C)C)CCCCC1)C(C)(C)C)C2(C)C)C(=O)C(=O)NC1CC1", "note": "[narlaprevir] (10 µM)", "SARS-CoV-2 infection rate": "111% (inactive)"},
      {"smiles": "C[C@H](CCC(=O)O)[C@H]1CC[C@H]2[C@@H]3[C@H](O)C[C@@H]4C[C@H](O)CC[C@]4(C)[C@H]3C[C@H](O)[C@]12C", "note": "[cholic-acid] (10 µM)", "SARS-CoV-2 infection rate": "110% (inactive)"},
      {"smiles": "CC(C)(N)CC12CC3CC(CC(C3)C1)C2", "note": "[somantadine] (10 µM)", "SARS-CoV-2 infection rate": "96% (inactive)"}
    ]}
  ]
}
